In PubChem BioAssay (NCI) one finds growth data, which are given here for 40 compounds.

This is part of a sample that, as a whole, favours compounds with a hit. Of some 83,000 tested, about 20% had one in any assay.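 Each cell line was grown in a 96-well plate and treated with one concentration of compound for 48 hours. Values below 10 were considered active.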 Active and inactive are the calls of the source.

This assay relates to HL-60(TB) leukemia. Briefly: NCI-60 one-dose screen, 48 h (100 = growth as untreated, 0 = no growth, -100 = all killed). The conditions noted are these: 10 µM unless noted.
As to `O=C(Nc1ccc(I)cc1)c1cc([N+](=O)[O-])ccc1O`, the growth was 20.6% (inactive).
`Cc1ccc(SC2c3ccc(C)cc3Oc3nc(N)c(C#N)c(N)c32)cc1` (stereo not given): the growth is -6.43% (active).
For the compound `CCCCCCCCCCCCCCCCCCOc1ccccc1CC(=O)OCC[N+](C)(C)C`, the growth is -38% (active).
For the compound `COc1ccc(C(=O)c2sc3nc4c(c(-c5cccnc5)c3c2N)CCCC4)cc1OC`, the growth was 86.6% (inactive).
Turning to `ClC1=C2NC=NC2n2c(nnc2-c2ccc(Cl)cc2)N1` (stereo not given), the growth is 118% (inactive).
Next, `CC(C)(CNC1CCCCC1)OC(=O)c1ccccc1`: 95.3% (inactive).
For the compound `COc1cc([C@@H](CCO)C[C@H](C)c2ccc3ccccc3c2)cc(OC)c1OC`, the growth is 6.14% (active).
Next, `C=CCN1C(=O)/C(=c2\sc3n(c2=O)C2C(NN=3)N(CC)C(=O)N2CC)c2ccccc21` (stereo not given): -17.4% (active).
To `COc1cc2c(cc1OCCCCN1CCN(CC(=O)Nc3ccc(Cl)cc3C(=O)c3ccccc3Cl)CC1)N=CC1CCCN1C2=O` (stereo not given) belongs -72.1% (active).
As to `CC(C)CSc1oc(-c2ccccc2)nc1S(=O)(=O)c1ccccc1`, the growth is 82% (inactive).
Consider `COC(=O)/C=C1/SC(=Nc2ccc(F)cc2)N(CCc2c[nH]c3ccc(O)cc23)C1=O`, for which the growth is -8.07% (active).
For the compound `O=c1[nH]cnc2c1C(c1ccc(Br)cc1)c1sc3c(F)cccc3c1O2` (stereo not given), the growth was 99.4% (inactive).
Next, `C/C(=C(/c1ccccc1)c1ccc(N2C(=O)c3cccc4c(N5CCN(C)CC5)ccc(c34)C2=O)cc1)c1ccccc1`: 99.3% (inactive); `Nc1cc(O)cc(O)c1`: 98.6% (inactive); `COc1ccc(-c2oc(=O)ccc2-c2cc(OC)c(OC)c(OC)c2)cc1F`: 44.6% (inactive).
Turning to `Cc1ccc(-c2nc(C#N)c(S(=O)(=O)n3nc(C)cc3N)o2)cc1`, the growth was 16.6% (inactive).
Turning to `O=C1CCCCN1CCCCC#Cc1cccc(C#Cc2cccnc2)c1`, the growth was -23.2% (active).
In the case of `N/C(=N\c1nc2ccccc2s1)NC(=NC1CCCCC1)NC1CCCCC1`, the growth was -36.3% (active).
For the compound `O=C(N/N=C/c1ccccc1O)c1ccccc1`, the growth was 11.4% (inactive).
`CC(=O)C1CCC(C)=CC1=O` (stereo not given): the growth is 119% (inactive).
For the compound `Cc1cccc(CN(Nc2ccccc2)c2ccccc2)n1`, the growth is 91.9% (inactive).
To `O=C1/C(=C\c2ccc[nH]2)c2ccccc2N1c1ccccc1` belongs 94.4% (inactive).
As for `CC(C)C1=NOC(=O)C1=Cc1cn(-c2ccccc2)nc1-c1ccccc1`, the growth is -45.2% (active).
With `O=C1C=CC2=C3c4cc(O)c(O)cc4CC3(O)COC2=C1O` (stereo not given), the growth is 102% (inactive).
To `Cc1cc(Cl)ccc1Nc1nc(C(F)(F)F)ccc1C(=O)N/N=C/c1ccc(F)cc1` belongs -35.6% (active); to `CCCCC(=O)Nc1nc2ccc(SCCC)cc2s1`, 19.5% (inactive).
In the case of `O=C(CSSCC(=O)c1ccc(Cl)cc1)c1ccc(Cl)cc1`, the growth is 44.7% (inactive).
On to `COc1ccc(/C=C2\Oc3cc(OCCCN4CCCCC4)ccc3C2=O)cc1OC`, for which the growth is 99.9% (inactive).
Next, `OCc1cc(CN2CCCCC2)c(O)c2ncccc12`: 33.2% (inactive); `COc1ccc(-c2cc3c(nn2)-c2ccccc2C3=O)cc1`: 57.4% (inactive).
On to `CCCCNC(=O)NS(=O)(=O)Cc1ccccc1`, for which the growth was 88.1% (inactive).
As for `O=C1N/C(=C\c2ccccc2)c2ncccc21`, the growth was 117% (inactive).
For `O=C(CN1CCN(c2cc3c(cc2F)c(=O)c(C(=O)O)cn3C2CC2)CC1)N/N=C/c1ccco1`, the growth was 103% (inactive).
With `O=C(CCc1nnc2sc(/C=C\c3ccccc3)nn12)c1nc2ccccc2[nH]1`, the growth was 99.8% (inactive).
Regarding `COC(=O)c1c(C)nc(C)c2c1C(=O)C=C(NCc1ccccc1)C2=O`, the growth is 81.8% (inactive).
Take `COC(=O)/C=C1/SC(=Nc2cccc(Cl)c2)N(CCc2c[nH]c3ccc(O)cc23)C1=O`: the growth is -11.4% (active).
Turning to `CCOC(=O)Cc1cnc(N/N=C(\C)c2cc3ccccc3o2)s1`, the growth was 65.2% (inactive).
Turning to `O=C1CC[C@@H](C(=O)N[C@H]2CSSC[C@@H](C(=O)N/C=C/c3ccc(O)cc3)NC(=O)[C@H](Cc3ccccc3)NC(=O)[C@@H]3CCCN3C(=O)[C@@H]3CCCN3C2=O)N1`, the growth was 74% (inactive).
To `Cc1ccc(-n2nc3n(/c2=N\C(=O)NS(=O)(=O)c2ccc(C)cc2)CCN3C2=NCCN2)cc1` belongs 146% (inactive).
To `C#CC[C@@H]1C[C@]2(C)[C@H]3CC[C@@H]4[C@H]5C(C(=C)C)CC[C@]5(C(=O)NCCCCCCCCN)CC[C@@]4(C)[C@]3(C)CC[C@H]2C(C)(C)[C@H]1OC(C)=O` (stereo not given in full) belongs 22% (inactive).
